PubChem BioAssay
Active and inactive are the calls of the source.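 Rule for the calls, unless noted: active = inhibition of the reporter signal at or above 50%; inactive = inhibition below 50%.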

Legend:
[1] = inhibitors of TNFa-induced NFkB p65 translocation, primary screen, imaging, HUVEC, MLSMR starter and 10KST1 sets (AID 438;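 active = inhibition above 20% together with a positive visual image hit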;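 note: compound added about 3h40 before a 20 min TNFalpha stimulation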;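 for inhibition: signal is the nuclear over cytoplasmic p65 intensity ratio per well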); conditions: HUVEC TNFa-induced p65 nuclear translocation; cell count: measured here: nuclei count (cytotoxicity indicator), at 2.08 µM; inhibition: at 2 µM, stronger effect = higher value, 0% TNFa-plus-vehicle, 100% no-TNFa wells
[2] = reduction of polyQ htt aggregates in cells – imaging, exon1htt(103Q)mCFP cells, high-content imaging, primary screen (AID 483;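 active = visual image review flags a hit and inhibition of aggregation exceeds 20%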;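 note: compound exposure lasted 3 days before fixation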;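 for nuclei count: percent of the per-plate median nuclei count of sample wells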); conditions: exon1htt(103Q)mCFP cell line, aggregate imaging, at 2 µM; inhibition of aggregation: stronger effect = higher value; nuclei count: measured here: cell count, toxicity
[3] = endothelial E-selectin expression blockers – imaging, HUVEC, immunofluorescence, MLSMR starter and 10KST1 sets, primary screen (AID 487;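 active = visually confirmed hit in the image check and inhibition above 20%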;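 for inhibition: signal is fraction of cell area covered by stained E-selectin grains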;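 for nuclei count: 100% = median nuclei count of all wells on the same plate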); conditions: HUVEC TNFalpha-induced E-selectin immunofluorescence imaging, at 2 µM; inhibition: stronger effect = higher value; nuclei count: measured here: cell number, toxicity
[4] = target: Voltage-gated potassium channel subunit beta-2 (Rattus norvegicus) (UniProt P62483); assay: inhibitors of rat Kvbeta2 reductase activity – biochemical, NADPH fluorescence, primary screen (AID 622;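 active = fluorescence slope higher than the sample average by over 3 SD, cut at about -0.22 in these data, passing the limit was not always enough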;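 note: slope of raw intensity against log time taken from 70 to 1610 s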); conditions: recombinant KvBeta, 4-cyanobenzaldehyde reduction, at 10 µM, stronger effect = higher value
[5] = target: Voltage-gated potassium channel subunit beta-2 (Rattus norvegicus) (UniProt P62483); assay: enhancers of rat Kvbeta2 NADPH turnover – biochemical, NADPH fluorescence, primary screen (AID 623;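 active = NADPH fluorescence slope more negative than the mean of all samples by about 3 SD, 99.7% confidence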;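 note: fluorescence intensity change per second fitted from 20 to 320 s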); conditions: Recombinant KvBeta, NADPH fluorescence decrease slope, 10 min; at 10 µM; stronger effect = lower value
[6] = target: Alpha-2C adrenergic receptor (Homo sapiens) (UniProt P18825); assay: compounds altering alpha2C-coupled GIRK flux – cell-based, HEK293 alpha2C/GIRK1/2, thallium flux, primary screen (AID 624;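 active = fluorescence slope after compound addition differing from the mean of all screened samples at 99.7% confidence, in either direction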;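 note: slope of fluorescence ratio to pre-addition baseline per second over 15 to 24 s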); conditions: thallium flux BTC fluorescence, at 10 µM, actives lie on both sides
[7] = blockers of RIG-like receptor reporter activation – cell-based, Sendai virus stimulus, luciferase, 10K MLSCN set, TLR/RLR signaling modifier project, primary screen (AID 602276;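 active = inhibition at or above 50% at 10 µM; inactive = inhibition below 50%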;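 note: firefly luciferase from ISG56 promoter only with Renilla not read in this screen; 0% = Sendai virus plus DMSO and 100% = medium plus DMSO without virus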); conditions: HEK293 RL24 IRF3 luciferase reporter, at 10 µM, stronger effect = higher value
[8] = TLR3 IRF3 reporter activation blockers – cell-based, poly I:C stimulus, luciferase, 10K MLSCN set, primary screen (AID 602277); conditions: HEK293-TLR3 RL24 IRF3 luciferase reporter, at 10 µM, stronger effect = higher value

Sequence of Voltage-gated potassium channel subunit beta-2 (Rattus norvegicus) (P62483 whole entry, looked up): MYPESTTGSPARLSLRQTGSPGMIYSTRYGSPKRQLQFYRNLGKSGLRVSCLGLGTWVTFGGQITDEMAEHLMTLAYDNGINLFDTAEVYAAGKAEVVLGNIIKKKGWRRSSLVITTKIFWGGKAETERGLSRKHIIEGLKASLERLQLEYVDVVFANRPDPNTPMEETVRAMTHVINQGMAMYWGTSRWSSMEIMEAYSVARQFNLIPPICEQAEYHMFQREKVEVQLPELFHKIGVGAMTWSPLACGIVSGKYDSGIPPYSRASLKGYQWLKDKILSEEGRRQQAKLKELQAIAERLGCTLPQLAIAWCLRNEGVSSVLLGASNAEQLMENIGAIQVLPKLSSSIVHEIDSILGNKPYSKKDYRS
Sequence of Alpha-2C adrenergic receptor (Homo sapiens) (P18825 whole entry, looked up): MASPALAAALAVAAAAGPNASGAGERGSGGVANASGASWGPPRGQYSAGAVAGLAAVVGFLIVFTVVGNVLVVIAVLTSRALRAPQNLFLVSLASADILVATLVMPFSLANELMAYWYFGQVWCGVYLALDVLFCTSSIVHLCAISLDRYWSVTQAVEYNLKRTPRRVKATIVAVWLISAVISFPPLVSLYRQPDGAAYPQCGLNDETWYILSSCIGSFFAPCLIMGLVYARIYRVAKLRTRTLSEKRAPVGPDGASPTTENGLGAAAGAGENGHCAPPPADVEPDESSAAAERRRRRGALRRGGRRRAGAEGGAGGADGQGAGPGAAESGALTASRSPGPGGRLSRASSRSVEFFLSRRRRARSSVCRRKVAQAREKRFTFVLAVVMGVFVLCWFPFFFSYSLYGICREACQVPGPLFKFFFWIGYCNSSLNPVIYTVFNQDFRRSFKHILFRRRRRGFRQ

Compound	cell count [1]	inhibition [1]	inhibition of aggregation [2]	nuclei count [2]	inhibition [3]	nuclei count [3]	fluorescence slope [4]	NADPH fluorescence slope [5]	slope [6]	inhibition [7]	inhibition [8]
CC(=O)c1cccc(NC(=O)CCOc2ccccc2)c1	580	7.4% (inactive)	6% (inactive)	101%	1.3% (inactive)	119%	-0.428 (inactive)	4.3e-05 (inactive)	0.00322 (inactive)	-37.6% (inactive)	-83.6% (inactive)
CCOC(=O)c1c(C)n(OCc2ccccc2)c2ccc3c(no[n+]3[O-])c12	437	4% (inactive)	2.1% (inactive)	104%	8.8% (inactive)	111%	-0.484 (inactive)	-1e-05 (inactive)	0.00638 (inactive)	2.55% (inactive)	13.2% (inactive)
COC(=O)c1cc2ccsc2n1Cc1nc(-c2ccc(OC)cc2)oc1C	622	-17% (inactive)	-22% (inactive)	120%	-66.3% (inactive)	109%	-0.347 (inactive)	-2.6e-05 (inactive)	0.00726 (inactive)	-25.1% (inactive)	-56.7% (inactive)
CCN(CC)CCN1C(=O)C(=O)/C(=C(/O)c2c(C)[nH]c(C(=O)OC)c2C)C1c1ccccc1OC (centres undefined)	280	1% (inactive)	-20.7% (inactive)	109%	-11.7% (inactive)	101%	-0.454 (inactive)	-4.2e-05 (inactive)	0.00204 (inactive)	7.54% (inactive)	34.9% (inactive)
COc1ccc(C2CC(c3ccc(Cl)cc3Cl)n3nc(N)nc3N2)cc1 (centres undefined)	461	-1.8% (inactive)	-8.9% (inactive)	66.5%	-1.4% (inactive)	101%	-0.592 (inactive)	-5.5e-05 (inactive)	0.00726 (inactive)	9.25% (inactive)	25.2% (inactive)
CCc1ccc(CN(C)CCc2ccccn2)cc1	590	-7.7% (inactive)	7.2% (inactive)	108%	-61.6% (inactive)	94%	-0.482 (inactive)	-0.000258 (inactive)	0.00499 (inactive)	5.44% (inactive)	7.65% (inactive)
C=CCn1c2ccccc2c2nnc(SCC(=O)NC(C(=O)OC)C(C)C)nc21 (centres undefined)	787	-1.4% (inactive)	10.3% (inactive)	104%	-83.9% (inactive)	103%	-0.424 (inactive)	-0.000127 (inactive)	0.00508 (inactive)	14.6% (inactive)	27.7% (inactive)
CC1Cc2ccccc2N1S(=O)(=O)c1ccc2c(c1)n(C)c(=O)c(=O)n2C (centres undefined)	339	6.6% (inactive)	-25.5% (inactive)	96.4%	-21.1% (inactive)	111%	-0.43 (inactive)	6.1e-06 (inactive)	0.00562 (inactive)	19.2% (inactive)	17.1% (inactive)
COCCOC(=O)c1[nH]c2c(c1C)C(=O)CC(c1ccco1)C2 (centres undefined)	930	12.1% (inactive)	-345% (inactive)	2.7%	-169% (inactive)	95.8%	-0.568 (inactive)	-6.8e-06 (inactive)	0.00646 (inactive)	14.2% (inactive)	77.7% (active)
Cc1ccccc1Cn1cc(/C=N/n2cnnc2)c2ccccc21	416	12% (inactive)	18.9% (inactive)	68%	27.1% (inactive)	113%	-0.436 (inactive)	2.8e-05 (inactive)	0.00391 (inactive)	-7.96% (inactive)	21.3% (inactive)
Cc1ccc(-n2nnnc2SCC(=O)c2cc(C)n(-c3cc(C)on3)c2C)cc1	844	-12.4% (inactive)	-7.8% (inactive)	101%	-36.4% (inactive)	106%	-0.595 (inactive)	8.7e-07 (inactive)	0.00585 (inactive)	12.6% (inactive)	18.7% (inactive)
CCCCN(C)C(=O)CS(=O)(=O)Cc1nc(-c2cccc(OC)c2)oc1C	737	1.1% (inactive)	13.9% (inactive)	98.3%	-26.7% (inactive)	115%	-0.518 (inactive)	-3.7e-05 (inactive)	0.00718 (inactive)	16.1% (inactive)	16.3% (inactive)
Cc1ccc(-c2noc(CCC(=O)NCC3CCN(Cc4cccc(C)c4)CC3)n2)cc1	400	1.5% (inactive)	7.8% (inactive)	88.4%	17% (inactive)	89.5%	-0.401 (inactive)	-4.7e-05 (inactive)	0.0033 (inactive)	25.8% (inactive)	28.9% (inactive)
COc1ccc(C(O)C(CN2CCOCC2)c2ccccc2)cc1F (centres undefined)	337	-1.6% (inactive)	-2.1% (inactive)	102%	-20.8% (inactive)	104%	-0.493 (inactive)	1.8e-06 (inactive)	0.0062 (inactive)	13.7% (inactive)	17.9% (inactive)
